From PubChem BioAssay AID588591 (National Center for Advancing Translational Sciences (NCATS), 2011)
The whole screen tested about 390,000 compounds, of which about 4,700 (1.2%) were called active. About 4% were inconclusive and are not listed. The call rests on the fitted dose curve; in most records, active means well fitted inhibition curve with a large enough effect; inconclusive means small, poorly fitted or top-dose-only effect, or another doubt; inactive means no such curve, though single readings can be large or run the other way. Only a selection was taken, and actives are over-represented in it overall.

Biological target: DNA polymerase eta (Homo sapiens) (UniProt Q9Y253)
Experiment: qHTS for Inhibitors of Polymerase Eta
Details: recombinant Pol eta, fluorescent DNA replication assay; series mostly up to 114 µM
In short: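 Pol eta (10 nM) was preincubated with compounds for 15 min at room temperature, after which fluorescent replication substrate (50 nM final) was added to start the reaction. Fluorescence was read kinetically at 0 and 10 min.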
Potency means the concentration at half of the fitted maximal effect.

DNA polymerase eta (Homo sapiens), sequence (Q9Y253 whole entry, looked up): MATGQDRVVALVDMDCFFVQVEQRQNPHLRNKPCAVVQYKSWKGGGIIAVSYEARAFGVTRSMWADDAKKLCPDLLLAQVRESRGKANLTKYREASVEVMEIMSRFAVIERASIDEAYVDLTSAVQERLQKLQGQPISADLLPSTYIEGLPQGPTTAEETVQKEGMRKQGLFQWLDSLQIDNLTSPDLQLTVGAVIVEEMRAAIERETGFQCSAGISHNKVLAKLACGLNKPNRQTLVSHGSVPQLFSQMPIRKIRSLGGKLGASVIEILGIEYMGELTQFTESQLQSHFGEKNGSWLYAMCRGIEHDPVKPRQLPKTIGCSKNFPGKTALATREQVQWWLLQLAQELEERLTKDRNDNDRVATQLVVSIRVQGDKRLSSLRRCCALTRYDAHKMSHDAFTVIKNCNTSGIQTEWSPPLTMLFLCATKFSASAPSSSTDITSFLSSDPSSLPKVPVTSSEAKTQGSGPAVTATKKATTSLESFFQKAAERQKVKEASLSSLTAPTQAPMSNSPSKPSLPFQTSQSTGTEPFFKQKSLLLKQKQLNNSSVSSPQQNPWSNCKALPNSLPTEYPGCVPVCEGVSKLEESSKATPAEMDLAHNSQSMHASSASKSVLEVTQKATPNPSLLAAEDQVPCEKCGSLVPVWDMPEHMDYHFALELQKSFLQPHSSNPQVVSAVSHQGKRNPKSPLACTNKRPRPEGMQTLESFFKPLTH

Potency, active:
C/C(=N\Nc1cccc(C(=O)O)c1)c1ccc2c(c1)Nc1ccccc1S2 20 µM
O=C(COC(=O)CCC(=O)c1cccs1)NCc1ccco1 7.08 µM
COc1cc([C@H](Cc2ccccc2)NC(C)=O)oc(=O)c1 20 µM
COC(=O)c1cccc(NC(=O)CSc2nc(C)cc(=O)[nH]2)c1 20 µM
C=CCOC(=O)C1=C(C)NC(SCC(=O)OCC)=C(C#N)C1c1ccc(C)cc1 (stereo not drawn) 17.8 µM
N#Cc1c(-c2cccs2)nc(SCC(=O)c2ccc(Br)cc2)[nH]c1=O 35.5 µM
CN1CCOC1c1ccc(C2OCCN2C)cc1 (stereo not drawn) 20 µM
COc1ccc(Br)cc1/C=N/Nc1ccc(S(=O)(=O)Nc2ccccc2C(=O)O)cc1[N+](=O)[O-] 15.8 µM
CC(C)(C)C1C/C(=C/c2ccco2)C(=O)/C(=C/c2ccco2)C1 (stereo not drawn) 28.2 µM
C#Cc1ccc([C@@H]2C=C(C(=O)O)O[C@H](OCCCCO)C2)cc1 20 µM
COc1ccc(-c2cc3ccc(OCc4nn[nH]n4)cc3oc2=O)cc1 17.8 µM
O=C(COc1ccc(/C=N/NC(=O)c2ccc(O)cc2)cc1)Nc1ccc([N+](=O)[O-])cc1 4.47 µM
CCOc1ccccc1NC(=O)CSc1ncc(S(=O)(=O)c2ccc(C(C)(C)C)cc2)c(=O)[nH]1 89.1 µM
O=C(c1ccc(O)cc1)c1ccc(C(=O)O)c(C(=O)O)c1 39.8 µM
O=C(Nc1ccc(S(=O)(=O)Nc2nccs2)cc1)c1cc(-c2ccncc2)nc2ccccc12 12.6 µM
CCC(=O)N1c2ccc(S(=O)(=O)NCc3ccco3)cc2CC1C (stereo not drawn) 56.2 µM
Cc1ccc(Cc2cncc(O)c2)cc1S(=O)(=O)O 25.1 µM
N#Cc1c(-c2ccccc2)nc(SCc2cccc(C(F)(F)F)c2)[nH]c1=O 89.1 µM
Cc1ccc2cc(/C=N/Nc3ccc(C(=O)O)cc3)c(Cl)nc2c1 50.1 µM

Potency, inactive:
COc1ccc(CNC(=O)CSc2n[nH]c(-c3ccc(F)cc3)n2)cc1
CCN(CC)S(=O)(=O)c1cc(C(=O)Nc2ccccn2)ccc1C
COc1ccc(CN2C(=O)C(NC(=O)c3cccc(C)c3)(C(F)(F)F)N=C2c2ccccc2)cc1 (stereo not drawn)
CC(C)c1c(O)nc(SCCOc2ccc(Cl)cc2)[nH]c1=O
CCOC(=O)c1c(N)n(-c2cccc(C)c2C)c2nc3ccccc3nc12
CCN(C(=O)Cn1cc(S(=O)(=O)N2CCN(c3ccccc3F)CC2)c2ccccc2c1=O)c1ccc(C)c(C)c1
CCOC(=O)N1CCc2c(sc3c2c(=O)n(Cc2ccccc2)c(=O)n3CC(=O)Nc2cccc(C)c2)C1
COCCCn1c(SCC(=O)NC2CCCC2)nnc1-c1ccccc1
COc1ccc(OC)c(NC(=O)N[C@H](Cc2ccccc2)C(=O)NN)c1
CN(C)C(CNC(=O)CCCOc1ccccc1)c1ccco1 (stereo not drawn)
CCc1ccc(CNCc2c(C(=O)O)n(Cc3ccc(F)cc3Cl)c3cc(OC)ccc23)cc1
COCCSc1nnc(NC(=O)c2cc(OC)c(OC)cc2[N+](=O)[O-])s1
CCc1ccc(S(=O)(=O)Nc2cc3c(C(=O)OCc4ccccc4)c(C)oc3c3ccccc23)cc1
CCCn1c(=O)c2[nH]c(-c3ccc(OCC(=O)NCCN)cc3)nc2n(CCC)c1=O
COc1ccc(CC(=O)Nc2ccc(-c3nc4ccccc4s3)c(C)c2)cc1
Cc1nnc(SC(C)C(=O)Nc2ccc(S(=O)(=O)NC3CCCCC3)cc2)s1 (stereo not drawn)
CCOc1ccc(NC(=O)c2c(NC(=O)Cc3ccccc3)sc3c2CCC(C)C3)cc1 (stereo not drawn)
COc1cccc(C(=O)Nc2ccc(-c3cc(C(F)(F)F)nn3-c3ccccc3)cc2)c1
CCCCSc1ncnc2c1sc1nc(N3CCOCC3)c3c(c12)CCCC3
Cc1cc(-c2ccccc2)n2nc(-c3ccccc3)cc2n1
CC1(C)N=C(SCc2ccccc2Cl)c2ccccc2N1
CCOC(=O)c1ccc(NC(=O)CCS(=O)(=O)c2ccc3c(c2)oc(=O)n3C)cc1
Cc1ccc(-c2nn(CCC(=O)Nc3ccc(OC(F)(F)F)cc3)c(=O)c3ccccc23)cc1
O=C(Nc1ccc(-c2ccc3nncn3n2)cc1)C1CCCCC1
CC(=O)Nc1ccc(S(=O)(=O)Nc2ccc(-c3ccc4nnc(C)n4n3)cc2)cc1
CC(=O)Nc1ccc(NC(=O)C2CCCN(S(=O)(=O)c3ccc4c(c3)CCCC(=O)N4)C2)cc1 (stereo not drawn)
Cc1cccc(NC(=O)c2ccc(F)c(S(=O)(=O)N(C)C3CCCCC3)c2)c1
Cc1cccc(NC(=O)CSc2nc(-c3ccco3)cc(C(F)(F)F)n2)c1C
COc1ccc(OCc2n[nH]c(=S)n2N)cc1
CCCCN1CC(c2nc3ccccc3n2CCCCOc2ccc(C)cc2C)CC1=O (stereo not drawn)
O=C(c1ccc2c(c1)N(Cc1ccc(Cl)cc1)C(=O)c1ccccc1S2(=O)=O)N1CCCCC1
Cn1nnnc1SCc1cc(=O)[nH]c2ccccc12
COCCn1c(CCC(=O)Nc2cc(C)ccc2C)nc2cccnc21
COc1ccc(C2C(=O)N(C3CCCCC3)CC(=O)N2Cc2ccccc2Cl)cc1OC (stereo not drawn)
Cc1ccccc1Nc1nn2c(=O)c3ccc(C(=O)NCCc4ccc(Cl)cc4)cc3nc2s1
O=C(c1ccc(Cl)cc1)n1nc(-c2cccnc2)nc1NCc1ccc(F)cc1
COc1cccc(NC(=O)CN2C(=O)c3ccccc3Sc3ncccc32)c1
CCn1c(SCC(=O)NCc2ccco2)nnc1-c1ccc(N)cc1
Cc1ccc(-c2nnc(SCC(=O)NCc3ccccc3)nc2-c2ccc(C)cc2)cc1
CCOc1ccc(N(Cc2ccccc2)C(=O)c2nc(S(C)(=O)=O)ncc2Cl)cc1
COc1cc(Cl)c(NC(=O)C(NS(=O)(=O)c2cccs2)C(C)C)c(OC)c1 (stereo not drawn)
COc1ccc(N2C(=O)CC(Nc3ccc(F)cc3)C2=O)c([N+](=O)[O-])c1 (stereo not drawn)
COc1cc(NC(=O)CSc2nc3nc(C)c(Cc4ccc(C)cc4)c(C)n3n2)cc(OC)c1OC
Cc1c(Cl)cnc(NC(=O)COC(=O)c2ccc(S(=O)(=O)NCc3ccco3)cc2)c1Cl
COc1ccc(NC(=O)CCN2CCN(CCO)CC2)cc1
Cc1cccc(-c2nc(SCc3ccc(Br)cc3)n3[nH]c(=O)cc3n2)c1
COc1cc(Nc2nc(-c3ccc(OC)c(OC)c3)nc3ccccc23)cc(OC)c1
COc1cc(OC)c(NC(=O)N2CC3CCCN3c3ccccc32)cc1Cl (stereo not drawn)
CCOC(=O)C[C@H]1c2ccc(C(F)(F)F)cc2S(=O)(=O)N1c1ccccc1
O=C(CC1Oc2ccc(Cl)cc2NC1=O)NCc1ccccc1 (stereo not drawn)
O=C(O)CSCc1ccc(C(=O)O)o1
COc1ccc(OC)c2sc(N3CCN(C(=O)C4COc5ccccc5O4)CC3)nc12 (stereo not drawn)
O=C(Nc1nnc(S(=O)(=O)N2CCOCC2)s1)c1cccc(Br)c1
Cc1ccccc1CNC(=O)C(=O)NCC(c1cccs1)S(=O)(=O)c1cccs1 (stereo not drawn)
CC1CCN(S(=O)(=O)c2ccc3c(ccn3CCC(=O)NCc3ccc(N(C)C)cc3)c2)CC1
CCc1ccccc1OCC(=O)Nc1nnc(C2CC2)s1
COc1ccccc1CNC(=O)c1ccc(NC(=O)N2CC(C)Sc3ccccc32)cc1 (stereo not drawn)
CCOc1ccc(N(CC)S(=O)(=O)N2CCCC(C(=O)Nc3ccc(C(C)=O)cc3)C2)cc1 (stereo not drawn)
CC(=O)Nc1c(C)nn(-c2ccccc2)c1N1CCC(C(=O)Nc2cc(Cl)ccc2C)CC1
CCN(CC)Cc1nc2sc(C)c(C)c2c(=O)[nH]1
COc1cccc(NC(=O)C(=O)NCC(c2ccc3c(c2)OCO3)N2CCN(C)CC2)c1 (stereo not drawn)
Cc1c2cnn(-c3ccccc3)c(=O)c2c(C)n1C(C)C(=O)Nc1ccc(Br)cc1F (stereo not drawn)
Cc1ccc2onc(CC(=O)N3CCN(c4ccc(Cl)cc4)CC3)c2c1
Cc1ccccc1-c1nc2cc(NC(=O)c3cccc(OCCC(C)C)c3)ccc2o1
COc1ccccc1C(=O)NC(=O)COC(=O)c1ccco1
COc1c(Cl)cc(C(=O)N(Cc2ccccc2F)C2CCS(=O)(=O)C2)cc1Cl (stereo not drawn)
COCCNC(=S)Nc1cc(S(=O)(=O)N2CCOCC2)ccc1N1CCCCC1
COc1ccc(NC(=O)CSC2=Nc3ccccc3C3=NC(CC(=O)NCc4ccccc4OC)C(=O)N23)cc1Cl (stereo not drawn)
CCOCCCn1c(SCC(=O)Nc2ccc(CC)cc2)nc2ccccc2c1=O
CCOc1ccccc1NC(=O)c1ccc2c(c1)CCN2S(=O)(=O)c1ccc(C)cc1
CCOc1ccc(C2C(C(=O)Nc3ccc(Cl)cc3)=C(C)Nc3nc(C(F)(F)F)nn32)cc1 (stereo not drawn)
CCC(CC)C(=O)Nc1ccc(S(=O)(=O)Nc2nccs2)cc1
Cc1cc(C(=O)COc2ccccc2[N+](=O)[O-])c(C)n1-c1cccc(S(=O)(=O)N2CCOCC2)c1
COc1ccc(NC(=O)COCc2cc(-c3ccco3)on2)cc1
CCN(CC)CCNc1ncnc2c1cnn2-c1cc(Cl)ccc1C
Cc1cccc(OCCCC(=O)Nc2sc3c(c2C(N)=O)CCC(C)C3)c1 (stereo not drawn)
COc1ccccc1NC(=O)CSC1=Nc2ccccc2C2=NC(CC(=O)NCc3cccs3)C(=O)N12 (stereo not drawn)
CCCS(=O)(=O)c1c(Nc2ccccc2C)sc(C(=O)c2ccccc2)c1N
O=c1c2ccccc2n(Cc2cccc(Cl)c2)c(=O)n1Cc1ccccc1
